The supplement of paper PMC9262897, “Low-cost anti-mycobacterial drug discovery using engineered E. coli” (Nature Communications, 2022)
Structures can show the parent of a compound that is named as a salt. ± gives the standard deviation of the averaged measurements.

Legend:
Assay in all cases: growth (OD600 after 10 h); higher = more growth (less inhibition)
[1] = tested on: E. coli TESEC Alr+ wild-type control; settings: compound 0.1 mM; raw OD600 reference: median of DMSO wells 0.241, cell-free background 0.041
Procedure: (§1)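 TESEC Mtb Alr E. coli, or the Alr+ wild-type control, in 384-well plates with Prestwick library compounds at 0.1 mM and 1% DMSO, across arabinose induction levels of 1E3 to 1E7 nM. Growth is read as OD600 after 10 h at 37 °C in triplicate biological replicates.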

E. coli TESEC Mtb Alr [2] = settings: compound 0.1 mM
Procedure: as §1

E. coli TESEC Mtb Asd = settings: compound 0.1 mM
Procedure: (§2)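 TESEC E. coli strains in which the native enzyme is deleted and replaced by arabinose-inducible Mtb Asd, DapB, CysH or TrpD, each grown in its selective medium. Strains were screened against the Prestwick library at 0.1 mM and 1% DMSO in 384-well format at low and high arabinose induction. Growth is read as OD600 after 10 h in triplicate.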

E. coli TESEC Mtb DapB = settings: compound 0.1 mM
Procedure: as §2

[3] = tested on: E. coli TESEC Alr+ wild-type control; settings: compound 0.1 mM; raw OD600 reference: median of DMSO wells 0.49, cell-free background 0.052
Procedure: (§3)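 TESEC Mtb Alr E. coli (ΔaraC ΔtolC ΔentC Δalr ΔdadX, arabinose-inducible Mtb Alr) or the Alr+ wild-type control strain, grown in defined M9-fructose medium without D-alanine in 96-well plates with Prestwick library compounds at 0.1 mM and 1% DMSO. Low Alr induction is 0.1 µM arabinose and high induction is 10 mM arabinose.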

E. coli TESEC Mtb Alr [4] = settings: compound 0.1 mM; remark: listed apart in the source
Procedure: as §3

[5] = arabinose 1000 nM, raw OD600 reference: median of DMSO wells 0.294, cell-free background 0.041
[6] = arabinose 10000 nM, raw OD600 reference: median of DMSO wells 0.264, cell-free background 0.041
[7] = arabinose 100000 nM, raw OD600 reference: median of DMSO wells 0.201, cell-free background 0.041
[8] = arabinose 1000000 nM, raw OD600 reference: median of DMSO wells 0.193, cell-free background 0.041
[9] = arabinose 10000000 nM, raw OD600 reference: median of DMSO wells 0.146, cell-free background 0.041
[10] = arabinose induction (level): High, raw OD600 reference: median of DMSO wells 0.331, cell-free background 0.041
[11] = arabinose induction (level): Low, raw OD600 reference: median of DMSO wells 0.417, cell-free background 0.041
[12] = arabinose induction (level): High, raw OD600 reference: median of DMSO wells […], cell-free background 0.041
[13] = arabinose induction (level): Low, raw OD600 reference: median of DMSO wells 0.227, cell-free background 0.041
[14] = arabinose 100 nM, raw OD600 reference: median of DMSO wells 0.413, cell-free background 0.052
[15] = arabinose 10000000 nM, raw OD600 reference: median of DMSO wells […], cell-free background 0.052

SMILES	growth [1]	growth (E. coli TESEC Mtb Alr [2]; [5])	growth (E. coli TESEC Mtb Alr [2]; [6])	growth (E. coli TESEC Mtb Alr [2]; [7])	growth (E. coli TESEC Mtb Alr [2]; [8])	growth (E. coli TESEC Mtb Alr [2]; [9])	growth (E. coli TESEC Mtb Asd; [10])	growth (E. coli TESEC Mtb Asd; [11])	growth (E. coli TESEC Mtb DapB; [12])	growth (E. coli TESEC Mtb DapB; [13])	growth [3]	growth (E. coli TESEC Mtb Alr [4]; [14])	growth (E. coli TESEC Mtb Alr [4]; [15])
Cc1c(Nc2ncccc2C(=O)O)cccc1C(F)(F)F [Flunixin meglumine]	0.146 ± 0.0033	0.084 ± 0.007	0.0857 ± 0.0019	0.163 ± 0.005	0.082 ± 0.0026	0.127 ± 0.0028	0.157 ± 0.0086	0.125 ± 0.0096	0.178 ± 0.0075	0.187 ± 0.01	0.373 ± 0.034	0.277 ± 0.026	0.146 ± 0.021
C[N+](C)(CCOc1ccccc1)Cc1ccccc1.O=C([O-])c1cc2ccccc2cc1O [Bephenium hydroxynaphthoate]	0.175 ± 0.0073	0.266 ± 0.017	0.207 ± 0.0049	0.203 ± 0.0078	0.104 ± 0.0033	0.134 ± 0.0047	0.486 ± 0.047	0.365 ± 0.069	0.176 ± 0.046	0.216 ± 0.019	0.509 ± 0.023	0.381 ± 0.016	0.263 ± 0.0088
Cc1ncc([N+](=O)[O-])n1CC(O)CCl (centres undefined) [Ornidazole]	0.233 ± 0.0094	0.282 ± 0.012	0.268 ± 0.007	0.225 ± 0.019	0.177 ± 0.0086	0.1385 ± 0.00036	0.381 ± 0.015	0.421 ± 0.028	0.191 ± 0.0088	0.218 ± 0.031	0.43 ± 0.049	0.409 ± 0.0059	0.369 ± 0.02
COc1ccc(-c2ccc3cc(C(=O)O)ccc3c2)cc1C12CC3CC(CC(C3)C1)C2 [Adapalene]	0.2339 ± 0.00031	0.282 ± 0.014	0.26 ± 0.0041	0.185 ± 0.013	0.223 ± 0.016	0.125 ± 0.0023	0.231 ± 0.0037	0.298 ± 0.079	0.193 ± 0.013	0.249 ± 0.028	0.483 ± 0.01	0.435 ± 0.014	0.402 ± 0.085
CC[C@H]1OC(=O)C[C@@H](O)[C@H](C)[C@@H](O[C@@H]2O[C@H](C)[C@@H](O[C@H]3C[C@@](C)(O)[C@@H](O)[C@H](C)O3)[C@H](N(C)C)[C@H]2O)[C@@H](CC=O)C[C@@H](C)C(=O)/C=C/C(C)=C/[C@@H]1CO[C@@H]1O[C@H](C)[C@@H](O)[C@@H](OC)[C@H]1OC [Tylosin]	0.04133 ± 5.8e-05	0.0588 ± 0.0023	0.0397 ± 0.00017	0.0503 ± 0.0012	0.03953 ± 0.00032	0.0429 ± 0.0013	0.0667 ± 0.004	0.0597 ± 0.0035	0.0739 ± 0.0012	0.0754 ± 0.0056	0.0591 ± 0.00044	0.249 ± 0.12	0.0521 ± 0.00046
COc1ccc(-c2cc(=S)ss2)cc1 [Anethole-trithione]	0.182 ± 0.013	0.232 ± 0.008	0.218 ± 0.019	0.18 ± 0.0053	0.12 ± 0.026	0.168 ± 0.0049	0.211 ± 0.018	0.263 ± 0.022	0.193 ± 0.0052	0.218 ± 0.011	0.616 ± 0.027	0.4304 ± 0.0029	0.369 ± 0.019
Nc1nc2ccc(OC(F)(F)F)cc2s1 [Riluzole hydrochloride]	0.176 ± 0.007	0.188 ± 0.0051	0.255 ± 0.0058	0.212 ± 0.007	0.262 ± 0.016	0.194 ± 0.0031	0.388 ± 0.01	0.208 ± 0.02	0.241 ± 0.005	0.241 ± 0.0089	0.439 ± 0.011	0.415 ± 0.014	0.419 ± 0.0084
C#CCN(C)CCCOc1ccc(Cl)cc1Cl [Clorgyline hydrochloride]	0.14 ± 0.0066	0.168 ± 0.0046	0.175 ± 0.0062	0.174 ± 0.0076	0.0744 ± 0.0031	0.133 ± 0.011	0.25 ± 0.093	0.21 ± 0.04	0.158 ± 0.013	0.208 ± 0.016	0.458 ± 0.027	0.392 ± 0.0072	0.222 ± 0.016
CCC[C@@H]1C[C@@H](C(=O)N[C@@H]([C@H]2O[C@H](SC)[C@H](O)[C@@H](O)[C@H]2O)[C@H](C)Cl)N(C)C1 [Clindamycin hydrochloride]	0.0527 ± 0.0012	0.048 ± 0.0007	0.04127 ± 0.0004	0.0497 ± 0.00055	0.04133 ± 0.00032	0.0496 ± 0.00085	0.0699 ± 0.0019	0.0715 ± 0.0033	0.0755 ± 0.0023	0.0766 ± 0.0063	0.0771 ± 0.0023	0.15 ± 0.014	0.0594 ± 0.0027
C[C@]12C=CC(=O)C=C1CC[C@@H]1[C@@H]2[C@@H](O)C[C@@]2(C)[C@H]1CC[C@]2(O)C(=O)CO [Prednisolone]	0.213 ± 0.0043	0.263 ± 0.0084	0.248 ± 0.01	0.162 ± 0.0057	0.147 ± 0.0034	0.13 ± 0.0047	0.258 ± 0.038	0.456 ± 0.034	0.179 ± 0.015	0.254 ± 0.041	0.514 ± 0.065	0.426 ± 0.009	0.306 ± 0.011
CCN1CCN(C(=O)N[C@@H](C(=O)N[C@@H]2C(=O)N3[C@@H]2SC(C)(C)[C@@H]3C(=O)O)c2ccccc2)C(=O)C1=O [Piperacillin sodium salt]	0.237 ± 0.0061	0.295 ± 0.014	0.268 ± 0.0055	0.204 ± 0.0097	0.201 ± 0.0086	0.133 ± 0.0047	0.328 ± 0.021	0.4754 ± 0.0046	0.204 ± 0.01	0.207 ± 0.025	0.508 ± 0.061	0.405 ± 0.013	0.354 ± 0.011
O=C1CN(/N=C/c2ccc(-c3ccc([N+](=O)[O-])cc3)o2)C(=O)N1 [Dantrolene sodium salt]	0.2259 ± 0.00093	0.263 ± 0.0054	0.184 ± 0.003	0.143 ± 0.007	0.105 ± 0.0026	0.131 ± 0.0074	0.167 ± 0.014	0.258 ± 0.013	0.192 ± 0.016	0.231 ± 0.072	0.446 ± 0.023	0.319 ± 0.1	0.187 ± 0.033
O=C1C(=O)c2ccccc2C(O)=C1C1CCC(c2ccc(Cl)cc2)CC1 (centres undefined) [Atovaquone]	0.171 ± 0.0064	0.2 ± 0.0057	0.182 ± 0.015	0.151 ± 0.015	0.105 ± 0.0069	0.133 ± 0.0044	0.271 ± 0.12	0.23 ± 0.017	0.199 ± 0.009	0.204 ± 0.015	0.545 ± 0.044	0.442 ± 0.023	0.231 ± 0.025
